# Results reported in PubChem BioAssay (NCATS).
# Records with an inconclusive call do not appear. Where a call stands in place of a potency, no number is given. The source made the active and inactive calls. The call rests on the fitted dose curve; in most records, active means well fitted inhibition curve with a large enough effect; inconclusive means small, poorly fitted or top-dose-only effect; inactive means flat fitted curve, though single readings scatter.
# Key:
# Test in all cases: qHTS profiling for inhibitors of Plasmodium falciparum proliferation (AID 504749); further: nearly all actives have a fitted effect of over 60% in size
# Conditions in all cases: P. falciparum in erythrocytes, SYBR Green DNA, 72 h; series mostly up to 28.7 µM
# AA1029 = test system: AA1029
# Method in brief: (§1)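 P. falciparum-infected erythrocytes (0.3% parasitemia, 2.5% hematocrit final) were exposed to compounds for 72 h at 37 C in 5% CO2, then lysed with SYBR Green buffer overnight at room temperature; parasite DNA fluorescence was normalized to artemisinin and DMSO controls.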
# AS120 = test system: AS120
# Method in brief: as §1
# ATS189 = test system: ATS189
# Method in brief: as §1
# ATS95 = test system: ATS95
# Method in brief: as §1
# C2A = test system: C2A
# Method in brief: as §1
# CP185 = test system: CP185
# Method in brief: as §1
# CP191 = test system: CP191
# Method in brief: as §1
# CP192 = test system: CP192
# Method in brief: as §1
# CP194 = test system: CP194
# Method in brief: as §1
# CP201 = test system: CP201
# Method in brief: as §1
# CP203 = test system: CP203
# Method in brief: as §1
# CP211 = test system: CP211
# Method in brief: as §1
# CP215 = test system: CP215
# Method in brief: as §1
# CP217 = test system: CP217
# Method in brief: as §1
# CP237 = test system: CP237
# Method in brief: as §1
# CP238 = test system: CP238
# Method in brief: as §1
# CP247 = test system: CP247
# Method in brief: as §1
# CP250 = test system: CP250
# Method in brief: as §1
# CP252 = test system: CP252
# Method in brief: as §1
# CP256 = test system: CP256
# Method in brief: as §1
# Potency means the concentration at half of the fitted maximal effect.
Structure (SMILES),Potency (AA1029),Potency (AS120),Potency (ATS189),Potency (ATS95),Potency (C2A),Potency (CP185),Potency (CP191),Potency (CP192),Potency (CP194),Potency (CP201),Potency (CP203),Potency (CP211),Potency (CP215),Potency (CP217),Potency (CP237),Potency (CP238),Potency (CP247),Potency (CP250),Potency (CP252),Potency (CP256)
c1ccc2nc(N3CCNCC3)ccc2c1,inactive,inactive,inactive,inactive,inactive,inactive,inactive,inactive,inactive,inactive,inactive,inactive,inactive,inactive,inactive,inactive,inactive,inactive,inactive,inactive
C[N+](C)(C)CCOC(=O)C(O)(c1ccccc1)c1ccccc1,inactive,inactive,inactive,inactive,inactive,inactive,inactive,inactive,inactive,inactive,inactive,inactive,inactive,inactive,inactive,inactive,inactive,inactive,inactive,inactive
CC(C)(C)OC(=O)c1ncn2c1[C@@H]1CCCN1C(=O)c1c(Br)cccc1-2,inactive,inactive,inactive,inactive,inactive,inactive,inactive,inactive,inactive,inactive,inactive,inactive,inactive,inactive,inactive,inactive,inactive,inactive,inactive,inactive
CCC1(CC)C(=O)NC(=O)NC1=O,inactive,inactive,inactive,inactive,inactive,inactive,inactive,inactive,inactive,inactive,inactive,inactive,inactive,inactive,inactive,inactive,inactive,inactive,inactive,inactive
CNC(=O)Oc1cccc2ccccc12,inactive,inactive,inactive,inactive,inactive,inactive,inactive,inactive,inactive,inactive,inactive,inactive,inactive,inactive,inactive,inactive,inactive,inactive,inactive,inactive
NCc1cccnc1,inactive,inactive,inactive,inactive,inactive,inactive,inactive,inactive,inactive,inactive,inactive,inactive,inactive,inactive,inactive,inactive,inactive,inactive,inactive,inactive
C[C@]12CC[C@H]3[C@@H](CC=C4C[C@@H](O)CC[C@@]43C)[C@@H]1CC[C@@H]2O,inactive,inactive,inactive,inactive,inactive,inactive,inactive,inactive,inactive,inactive,inactive,inactive,inactive,inactive,inactive,inactive,inactive,inactive,inactive,inactive
N#Cc1nn(-c2c(Cl)cc(C(F)(F)F)cc2Cl)c(N)c1S(=O)C(F)(F)F (configuration not stated),8.91 µM (active),,,12.6 µM (active),8.91 µM (active),,6.31 µM (active),,15.1 µM (active),13.5 µM (active),,,,8.91 µM (active),5.01 µM (active),,,11.2 µM (active),,
c1cc2c(c(N3CCNCC3)c1)OCCO2,inactive,inactive,inactive,inactive,inactive,inactive,inactive,inactive,inactive,inactive,inactive,inactive,inactive,inactive,inactive,inactive,inactive,inactive,inactive,inactive
OC(O)C(Cl)(Cl)Cl,inactive,inactive,inactive,inactive,inactive,inactive,,inactive,inactive,inactive,inactive,inactive,inactive,inactive,inactive,inactive,inactive,inactive,inactive,inactive
C[C@]12C=CC(=O)C=C1CC[C@@H]1[C@@H]2CC[C@@]2(C)[C@H]1CC[C@]2(C)O,inactive,inactive,inactive,inactive,inactive,inactive,inactive,,,,,,,inactive,inactive,inactive,inactive,inactive,inactive,inactive
CN1C[C@@H](NS(=O)(=O)N(C)C)C[C@@H]2c3cccc4c3c(cn4C)C[C@H]21,,inactive,inactive,inactive,inactive,inactive,inactive,,inactive,inactive,inactive,,inactive,inactive,,inactive,inactive,inactive,inactive,
CCS(=O)(=O)C(C)(C)S(=O)(=O)CC,inactive,inactive,inactive,inactive,inactive,inactive,inactive,inactive,inactive,inactive,inactive,,inactive,inactive,inactive,inactive,inactive,inactive,inactive,inactive
O=C(CCCN1CCC(n2c(=O)[nH]c3ccccc32)CC1)c1ccc(F)cc1,3.55 µM (active),2.24 µM (active),1.58 µM (active),3.16 µM (active),,,1 µM (active),,,,4.55 µM (active),,4.55 µM (active),3.98 µM (active),1.41 µM (active),3.55 µM (active),3.55 µM (active),2.82 µM (active),,3.55 µM (active)
CN1C(=O)CN=C(c2ccccc2)c2cc([N+](=O)[O-])ccc21,inactive,inactive,inactive,inactive,inactive,inactive,inactive,inactive,inactive,inactive,inactive,inactive,,inactive,inactive,inactive,inactive,inactive,inactive,inactive
CCOC(=O)NC(O)C(Cl)(Cl)Cl (configuration not stated),inactive,inactive,inactive,inactive,inactive,inactive,inactive,inactive,inactive,inactive,inactive,inactive,inactive,inactive,inactive,inactive,inactive,inactive,inactive,inactive

Structure (SMILES),Potency (AA1029),Potency (AS120),Potency (ATS189),Potency (ATS95),Potency (C2A),Potency (CP185),Potency (CP191),Potency (CP192),Potency (CP194),Potency (CP201),Potency (CP203),Potency (CP211),Potency (CP215),Potency (CP217),Potency (CP237),Potency (CP238),Potency (CP247),Potency (CP250),Potency (CP252),Potency (CP256)
O=C(O)c1nn(Cc2ccc(Cl)cc2Cl)c2ccccc12,inactive,inactive,inactive,inactive,inactive,inactive,inactive,inactive,inactive,inactive,,inactive,inactive,inactive,inactive,inactive,inactive,inactive,inactive,inactive
Oc1ccc2[nH]cc(CCCCN3CC=C(c4ccccc4)CC3)c2c1,,,,,,,,,,,,,,,5.62 µM (active),,7.08 µM (active),,,
O=C(NC(=O)c1c(F)cccc1F)Nc1cc(Cl)c(OC(F)(F)C(F)C(F)(F)F)cc1Cl (configuration not stated),,8.91 µM (active),,,,,,inactive,inactive,inactive,inactive,inactive,inactive,,,,,,,8.91 µM (active)
COCC(=O)N(c1c(C)cccc1C)C(C)C(=O)OC (configuration not stated),inactive,,,,inactive,,,inactive,inactive,inactive,inactive,inactive,inactive,,inactive,,,,,inactive
CCCCCCCCCCCC[N+](C)(C)CCOc1ccccc1,5.01 µM (active),5.01 µM (active),8.91 µM (active),,7.08 µM (active),7.94 µM (active),4.47 µM (active),9.53 µM (active),15.1 µM (active),10.7 µM (active),10.7 µM (active),8.49 µM (active),12 µM (active),6.31 µM (active),5.01 µM (active),7.94 µM (active),7.08 µM (active),7.94 µM (active),7.94 µM (active),5.62 µM (active)
COP(=O)(OC)C(O)C(Cl)(Cl)Cl (configuration not stated),inactive,,inactive,inactive,inactive,inactive,inactive,inactive,inactive,inactive,inactive,inactive,inactive,inactive,inactive,inactive,inactive,inactive,inactive,inactive
O=C1NCN(c2ccccc2)C12CCN(CCCOc1ccc(F)cc1)CC2,,,,,,,,inactive,,inactive,,,inactive,,5.01 µM (active),,,,inactive,inactive
C=CCOC(Cn1ccnc1)c1ccc(Cl)cc1Cl (configuration not stated),8.91 µM (active),5.01 µM (active),10 µM (active),8.91 µM (active),,,,,15.1 µM (active),,9.53 µM (active),,12 µM (active),11.2 µM (active),4.47 µM (active),,,10 µM (active),,inactive
CCNc1nc(Cl)nc(NCC)n1,inactive,inactive,inactive,inactive,inactive,inactive,inactive,inactive,inactive,inactive,inactive,inactive,inactive,inactive,inactive,inactive,inactive,inactive,inactive,inactive
CCN(CC)CCOC(=O)C(C)(c1ccccc1)c1ccccc1,4.47 µM (active),,,,inactive,,,inactive,,inactive,7.57 µM (active),,,,,,,,,
C#C[C@]1(O)CC[C@H]2[C@@H]3CCC4=CC(=O)CCC4=C3C=C[C@@]21CC,,,,10 µM (active),,,3.16 µM (active),inactive,,,,inactive,,,0.178 µM (active),,3.55 µM (active),,,
Clc1ccc(CO/N=C(\Cn2ccnc2)c2ccc(Cl)cc2Cl)c(Cl)c1,5.01 µM (active),2.24 µM (active),3.98 µM (active),6.31 µM (active),10 µM (active),10 µM (active),3.98 µM (active),16.9 µM (active),10.7 µM (active),,5.36 µM (active),,6.75 µM (active),3.98 µM (active),3.98 µM (active),5.01 µM (active),4.47 µM (active),7.08 µM (active),6.31 µM (active),
CN1CCc2cc(Cl)c(O)cc2[C@H]2c3ccccc3CC[C@@H]21,,,,,inactive,,,inactive,,inactive,,,,,5.62 µM (active),,,,,
Cc1c(Cl)c(=O)oc2cc(OP(=O)(OCCCl)OCCCl)ccc12,11.2 µM (active),11.2 µM (active),11.2 µM (active),7.94 µM (active),10 µM (active),,10 µM (active),,9.53 µM (active),13.5 µM (active),8.49 µM (active),9.53 µM (active),9.53 µM (active),8.91 µM (active),7.94 µM (active),8.91 µM (active),,8.91 µM (active),8.91 µM (active),10 µM (active)
CN1C(=O)[C@@H](NC(=O)c2cc3ccccc3[nH]2)N=C(c2ccccc2)c2ccccc21,,,,,,,,,,inactive,,,,,,,inactive,,,
NC(=O)OCCCc1ccccc1,inactive,inactive,inactive,inactive,inactive,inactive,inactive,inactive,inactive,inactive,,inactive,inactive,inactive,inactive,inactive,inactive,inactive,inactive,inactive
